About 79,000 compounds went through this panel and 15% of them were active in at least one assay; those are over-represented in the sample as a whole. Activity calls are given as the source filed them. Rule as the data show it: active = growth inhibition above about 70%; inactive = the rest.
Columns and labels:
[1] = NCI Yeast Anticancer Drug Screen. Data for the rad50 strain (AID 155);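 also: 0% = growth of vehicle-only cultures of the same strain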; conditions: S. cerevisiae rad50 strain growth inhibition, active compounds read high
Method in brief: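 Inhibition values express reduced yeast growth in compound-treated cultures relative to vehicle-treated controls.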

[2] = NCI Yeast Anticancer Drug Screen. Data for the mec2-1 strain (AID 157); conditions: S. cerevisiae mec2-1 strain, active compounds read high
Method in brief: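 Test agents were screened against the mec2-1 yeast strain, with defined DNA repair or cell cycle alteration. Growth was scored as inhibition against vehicle-only controls.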

[3] = NCI Yeast Anticancer Drug Screen. Data for the sgs1 mgt1 strain (AID 161);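 also: 0% = growth of cultures given vehicle only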; conditions: S. cerevisiae sgs1 mgt1 strain, active compounds read high
Method in brief: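 Test agents were incubated with a DNA-repair-mutant yeast strain. Growth was then read and compared against vehicle-treated controls.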

[4] = NCI Yeast Anticancer Drug Screen. Data for the cln2 rad14 strain (AID 165);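 also: 0% = growth equal to vehicle treated cultures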; conditions: S. cerevisiae cln2 rad14 strain, active compounds read high
Method in brief: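 Growth of compound-exposed yeast (cln2 rad14 genotype) measured and expressed as inhibition relative to vehicle.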

[5] = NCI Yeast Anticancer Drug Screen. Data for the bub3 strain (AID 167); conditions: S. cerevisiae bub3 mutant strain, active compounds read high
Method in brief: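 Steps: expose the mutant yeast strain to compound; grow alongside vehicle-treated cultures; measure growth; express inhibition against the vehicle cultures.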

[6] = NCI Yeast Anticancer Drug Screen. Data for the mlh1 rad18 strain (AID 175); conditions: S. cerevisiae mlh1 rad18 strain growth inhibition, active compounds read high
Method in brief: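 In this whole-cell yeast screen, a strain with altered DNA damage repair is challenged with compound, and its growth is measured against matched vehicle-treated controls.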

[7] = at 5.0 µM (retest, dose inferred, filed as 0.5)
[8] = at 50.0 µM (retest, dose inferred, filed as 5.0)

Measured: growth inhibition

CC(C)(C)c1ccc(CCO)cc1
inactive: [1]; [7] -10% | [1]; [8] 7% | [1]; at 50.0 µM 33.5% | [2]; [7] -2% | [2]; [8] -4% | [2]; at 50.0 µM 5.35% | [3]; [7] -3% | [3]; [8] -5% | [3]; at 50.0 µM 12.2% | [4]; [7] -2% | [4]; [8] -4% | [4]; at 50.0 µM -8.05% | [5]; [7] 0% | [5]; [8] 6% | [5]; at 50.0 µM -4.15% | [6]; [7] -5% | [6]; [8] 2% | [6]; at 50.0 µM 19.9%

NC(=S)N/N=C\c1nccc2c(N)cccc12
active: [1]; [8] 87% | [2]; [8] 89% | [2]; at 50.0 µM 76.7% | [3]; [8] 81% | [3]; at 50.0 µM 74% | [4]; [8] 81% | [5]; [8] 85% | [5]; at 50.0 µM 74.8% | [6]; [8] 85%
inactive: [1]; [7] 6% | [1]; at 50.0 µM 61.4% | [2]; [7] 35% | [3]; [7] 9% | [4]; [7] -12% | [4]; at 50.0 µM 36.4% | [5]; [7] 0% | [6]; [7] 10% | [6]; at 50.0 µM 67.5%

CCOc1ccc(C(CN2CCOCC2)C(C)=O)cc1OC (stereo not drawn)
inactive: [1]; [7] -3% | [1]; [8] 30% | [2]; [7] -27% | [2]; [8] 68% | [3]; [7] -4% | [3]; [8] 30% | [4]; [7] 0% | [4]; [8] 28% | [4]; at 50.0 µM 45.4% | [5]; [7] -8% | [6]; [7] -18% | [6]; at 50.0 µM 63.8%
active: [1]; at 50.0 µM 72.5% | [2]; at 50.0 µM 77.7% | [3]; at 50.0 µM 74.7% | [5]; [8] 81% | [5]; at 50.0 µM 78.7% | [6]; [8] 86%

CC1(C)OC2C(COC(c3ccccc3)(c3ccccc3)c3ccccc3)OC(c3c[nH]c4c(N)ncnc34)C2O1 (stereo not drawn)
active: [1]; [8] 99% | [1]; at 50.0 µM 98.9% | [2]; [8] 99% | [2]; at 50.0 µM 99.1% | [3]; [8] 99% | [3]; at 50.0 µM 99.2% | [4]; [8] 99% | [4]; at 50.0 µM 97.7% | [5]; [8] 99% | [5]; at 50.0 µM 98.8% | [6]; [8] 99% | [6]; at 50.0 µM 98.7%
inactive: [1]; [7] 9% | [2]; [7] 40% | [3]; [7] -6% | [4]; [7] -20% | [5]; [7] 10% | [6]; [7] 25%

CCOC(=O)NC(/C=C/c1ccccc1)NC(=O)OCC
active: [6]; at 50.0 µM 83.6%
inactive: [1]; [7] -2% | [1]; [8] -27% | [1]; at 50.0 µM 61.8% | [2]; [7] -1% | [2]; [8] -31% | [2]; at 50.0 µM 29.6% | [3]; [7] -4% | [3]; [8] -29% | [3]; at 50.0 µM 30.1% | [4]; [7] 5% | [4]; [8] -33% | [4]; at 50.0 µM 29.9% | [5]; [7] 2% | [5]; [8] -20% | [5]; at 50.0 µM 11.8% | [6]; [7] 1% | [6]; [8] -26%

O=C(CCc1ccccc1)ON1C(=S)NC(c2ccccc2)(c2ccccc2)C1=S
inactive: [1]; [7] 14% | [1]; [8] 42% | [1]; at 50.0 µM 29.7% | [2]; [7] 0% | [2]; [8] 22% | [2]; at 50.0 µM 55.7% | [3]; [7] -11% | [3]; [8] 64% | [3]; at 50.0 µM 63.3% | [4]; [7] 16% | [4]; [8] 59% | [5]; [7] 0% | [5]; [8] 47% | [6]; [7] 13% | [6]; [8] 61%
active: [4]; at 50.0 µM 70.2% | [5]; at 50.0 µM 79.2% | [6]; at 50.0 µM 72.4%

From PubChem BioAssay (NCI)
